# Experimental data from PubChem BioAssay (Tox21).
# The source made the active and inactive calls. Calls come from the whole dose curve.
# Target: Estrogen receptor (Homo sapiens) (UniProt P03372)
# Experiment: qHTS assay to identify small molecule agonists of the estrogen receptor alpha (ER-alpha) signaling pathway in the presence of an antagonist (AID 1259383); note: top concentration of the series differs between compounds; nearly all actives have a fitted effect of over 15% in size
# Settings: VM7Luc4E2 cells, ERE-luciferase, +ICI-182,780, 22 h; series mostly up to 92.4 µM
# Text: National Center for Advancing Translational Sciences [NCATS] NIH Chemical Genomics Center [NCGC] U.S. Environmental Protection Agency [EPA] National Institutes of Environmental Health Sciences [NIEHS] National Toxicology Program [NTP] Assay overview: Estrogen receptor (ER), a member of nuclear hormone receptor plays an important role in development, metabolic homeostasis and reproduction. Two subtypes of ER, ER-alpha and ER-beta, have similar expression patterns with some uniqueness in both types. Endocrine disrupting chemicals (EDCs) and their interactions with steroid hormone receptors like ER causes disruption of normal endocrine function. Therefore, it is important to understand the effect of environmental chemicals in ER signaling pathway. For identifying ER agonists, VM7Luc4E2 cell line has been used in the current assay. VM7Luc4E2 cell line (provided by Denison MS, University of California) endogenously expresses full-length ER-alpha and is stably transfected with a plasmid containing four estrogen responsive elements (ERE) upstream of a luciferase reporter gene. This current screening for measuring luciferase reporter gene activity using VM7Luc4E2 cells against Tox21 10K library collection is a confirmation study on agonist mode screening in presence of ER-antagonist (ICI-182,780) at 10.0nM final concentration.
# Assay Protocol Summary: VM7Luc4E2 cells were cultured in phenol red free assay medium containing 10% charcoal stripped FBS for 5 days prior to the assay. The cells were dispensed at 4,000 cells in 4uL of assay medium per well into white wall/solid-bottom 1536-well plates (Corning Life Sciences, Corning, NY) using a Multidrop Combi (Thermo Fisher Scientific Inc., Waltham, MA) dispenser. After the assay plates were incubated at 37C and 5% CO2 for 24hr, 1uL of 10.0nM (final concentration) ICI-182,780 or assay buffer was added using two separate tips of Flying Reagent Dispenser (FRD, Aurora Discovery, San Diego, CA). Then 23nL of compounds dissolved in DMSO at 15 concentrations and positive controls or DMSO only was transferred to the assay plates by a Pintool station (Wako, San Diego, CA). The assay plates were incubated at 37C and 5% CO2 for 22hr. For luciferase read, 4uL/well ONE-Glo reagent (Promega Corporation, Madison, WI) was added to each well using FRD and after 30min incubation at room temperature, luminescence signal was measured on ViewLux plate reader (PerkinElmer, Shelton, CT).
# % is set by controls: 0 for no effect and ±100 for the full control effect.
# Estrogen receptor (Homo sapiens), sequence (P03372 whole entry, looked up): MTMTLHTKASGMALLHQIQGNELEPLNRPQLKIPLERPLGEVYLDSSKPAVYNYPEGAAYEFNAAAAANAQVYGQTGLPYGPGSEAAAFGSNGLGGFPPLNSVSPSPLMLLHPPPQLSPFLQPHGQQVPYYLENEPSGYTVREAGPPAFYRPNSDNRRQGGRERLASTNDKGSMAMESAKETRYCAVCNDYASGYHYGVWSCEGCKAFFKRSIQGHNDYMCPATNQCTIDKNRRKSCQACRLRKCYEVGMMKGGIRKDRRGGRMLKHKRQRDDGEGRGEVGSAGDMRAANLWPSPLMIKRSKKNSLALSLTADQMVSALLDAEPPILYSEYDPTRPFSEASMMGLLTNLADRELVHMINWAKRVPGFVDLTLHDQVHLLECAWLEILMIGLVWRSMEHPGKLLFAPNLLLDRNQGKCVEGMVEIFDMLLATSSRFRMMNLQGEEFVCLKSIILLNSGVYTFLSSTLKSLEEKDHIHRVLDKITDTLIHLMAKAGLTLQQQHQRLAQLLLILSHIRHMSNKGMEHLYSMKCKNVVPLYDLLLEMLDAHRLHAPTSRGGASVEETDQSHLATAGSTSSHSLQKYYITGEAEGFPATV
SMILES,outcome,activation
O=C(c1ccccc1)C(Cl)Cl,inactive,
CC1COC(Cn2cncn2)(c2ccc(Oc3ccc(Cl)cc3)cc2Cl)O1 (stereo not given),inactive,
Oc1c(I)cc(I)cc1I,inactive,
CN1CSC(=S)N(C)C1,inactive,
Cc1cc(C)c(C(=O)P(=O)(c2ccccc2)c2ccccc2)c(C)c1,inactive,
ClC(Cl)=C(c1ccc(Cl)cc1)c1ccccc1Cl,inactive,
O=S(=O)(C(Cl)(Cl)Cl)C(Cl)(Cl)Cl,inactive,
CNC(=O)Oc1cc(C)c(SC)c(C)c1,inactive,
CO/C=C(/C(=O)OC)c1ccccc1Oc1cc(Oc2ccccc2C#N)ncn1,inactive,
Cc1ccc2nc3sc(=O)sc3nc2c1,,-0.0346% [at 19 µM] (inactive)
N#Cc1cc([N+](=O)[O-])ccc1N,inactive,
ClC1=C(Cl)[C@]2(Cl)[C@@H]3[C@@H](Cl)[C@H]4O[C@H]4[C@@H]3C1(Cl)C2(Cl)Cl,inactive,
CC(c1ccccc1)(c1ccc(O)cc1)c1ccc(O)cc1,inactive,
COc1cc(OC)c(OC)cc1C=O,inactive,
O=C(Nc1ccccc1-c1ccc(Cl)cc1)c1cccnc1Cl,inactive,
c1ccccc1,inactive,
CCOC(=O)C(O)(c1ccc(Cl)cc1)c1ccc(Cl)cc1,inactive,
O=[N+]([O-])c1c(Cl)c(Cl)cc(Cl)c1Cl,inactive,
OCC(c1ccc(Cl)cc1)c1ccc(Cl)cc1,inactive,
OC(Cc1ccccc1Cl)(Cn1[nH]cnc1=S)C1(Cl)CC1 (stereo not given),inactive,
CCN(CC)C(=O)Cl,inactive,
COc1ccc(C(c2ccc(OC)cc2)C(Cl)(Cl)Cl)cc1,inactive,
CCC1(c2cnc[nH]2)Cc2ccccc2C1,inactive,
O=C1C(I)=CC(=C(c2cc(I)c(O)c(I)c2)c2ccccc2C(=O)O)C=C1I,inactive,
Cc1nnc2n1-c1sc(CCc3ccc(CC(C)C)cc3)cc1C(c1ccccc1Cl)=NC2C (stereo not given),inactive,
